Measurements published in the supplement of paper PMC10849652.
Targets with a hit are over-represented here; the source holds about 7,900 in all. About 0.6% of all pairs of compound and target were hits.

Key:
Test in all cases: log2 fold change, soluble protein after heating vs DMSO (PISA); higher = thermal stabilisation; K562 cells, 10 uM, 30 min; active = over 0.2 and 3.5 SD of the protein, either way, in both replicates (recomputed)
[1] = compound: COC1=CC=C(C=C1)CN2C=CC3=C2C=C(C=C3)C(=O)NO
Outline: (§1)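 K562 cells at 2×10^6 cells/mL were treated for 30 min with 10 μM compound, and aliquots were heated for 3 min over 48°C-58°C before pooling. Extraction used PBS with 0.5% NP-40 at 4°C, and soluble protein was the supernatant after 21,000xg for 90 min, measured by TMTpro 16plex LC-MS/MS with channel sums equalised. Thermal stability values, relative to control samples and from duplicates, are log2 fold changes.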

filanesib = compound: CON(C)C(=O)N1N=C(c2cc(F)ccc2F)S[C@@]1(CCCN)c1ccccc1 [filanesib]
Outline: as §1

zotarolimus = compound: CO[C@H]1C[C@@H]2CC[C@@H](C)[C@@](O)(O2)C(=O)C(=O)N2CCCC[C@H]2C(=O)O[C@H]([C@H](C)C[C@@H]2CC[C@H](n3cnnn3)[C@H](OC)C2)CC(=O)[C@H](C)/C=C(\C)[C@@H](O)[C@@H](OC)C(=O)[C@H](C)C[C@H](C)/C=C/C=C/C=C/1C [zotarolimus]
Outline: as §1

idasanutlin = compound: COc1cc(C(=O)O)ccc1NC(=O)[C@@H]1N[C@@H](CC(C)(C)C)[C@](C#N)(c2ccc(Cl)cc2F)[C@H]1c1cccc(Cl)c1F [idasanutlin]
Outline: as §1

alisertib = compound: COc1cc(Nc2ncc3c(n2)-c2ccc(Cl)cc2C(c2c(F)cccc2OC)=NC3)ccc1C(=O)O [alisertib]
Outline: as §1

[2] = compound: COc1cc2nc(-c3cc(F)ccc3O)nc(N[C@@H]3CNC[C@H]3C(C)(C)O)c2cc1OC
Outline: as §1

gefitinib = compound: COc1cc2ncnc(Nc3ccc(F)c(Cl)c3)c2cc1OCCCN1CCOCC1 [gefitinib]
Outline: as §1

[3] = compound: COc1cccc2cc(-c3nc([C@H]4CC[C@H](C(=O)O)CC4)n4ncnc(N)c34)[nH]c12
Outline: as §1

lapatinib = compound: CS(=O)(=O)CCNCc1ccc(-c2ccc3ncnc(Nc4ccc(OCc5cccc(F)c5)c(Cl)c4)c3c2)o1 [lapatinib]
Outline: as §1

pictilisib = compound: CS(=O)(=O)N1CCN(Cc2cc3nc(-c4cccc5[nH]ncc45)nc(N4CCOCC4)c3s2)CC1 [pictilisib]
Outline: as §1

[4] = compound: CS(=O)(=O)c1ccc(-c2cnc(N)c(C(=O)Nc3ccccc3)n2)cc1
Outline: as §1

crizotinib = compound: C[C@@H](Oc1cc(-c2cnn(C3CCNCC3)c2)cnc1N)c1c(Cl)ccc(F)c1Cl [crizotinib]
Outline: as §1

[5] = compound: C[C@@H]1COCCN1C2=NC(=NC(=C2)C3(CC3)S(=O)(=O)C)C4=C5C=CNC5=CC=C4
Outline: as §1

[6] = compound: C[C@H](C1=CC=C(C=C1)C(=O)NC2=C3C=CNC3=NC=C2)N
Outline: as §1

duvelisib = compound: C[C@H](Nc1ncnc2nc[nH]c12)c1cc2cccc(Cl)c2c(=O)n1-c1ccccc1 [duvelisib]
Outline: as §1

gandotinib = compound: Cc1cc(Nc2cc(CN3CCOCC3)c3nc(C)c(Cc4ccc(Cl)cc4F)n3n2)n[nH]1 [gandotinib]
Outline: as §1

tozasertib = compound: Cc1cc(Nc2cc(N3CCN(C)CC3)nc(Sc3ccc(NC(=O)C4CC4)cc3)n2)n[nH]1 [tozasertib]
Outline: as §1

[7] = compound: Cc1cc(SCc2sc(-c3ccc(C(F)(F)F)cc3)nc2C)ccc1OCC(=O)O
Outline: as §1

doramapimod = compound: Cc1ccc(-n2nc(C(C)(C)C)cc2NC(=O)Nc2ccc(OCCN3CCOCC3)c3ccccc23)cc1 [doramapimod]
Outline: as §1

ispinesib = compound: Cc1ccc(C(=O)N(CCCN)[C@@H](c2nc3cc(Cl)ccc3c(=O)n2Cc2ccccc2)C(C)C)cc1 [ispinesib]
Outline: as §1

Measured: log2 fold change

MTHFD1 (UniProt P11586)
UniProt P11586, sequence (P11586 whole entry, looked up): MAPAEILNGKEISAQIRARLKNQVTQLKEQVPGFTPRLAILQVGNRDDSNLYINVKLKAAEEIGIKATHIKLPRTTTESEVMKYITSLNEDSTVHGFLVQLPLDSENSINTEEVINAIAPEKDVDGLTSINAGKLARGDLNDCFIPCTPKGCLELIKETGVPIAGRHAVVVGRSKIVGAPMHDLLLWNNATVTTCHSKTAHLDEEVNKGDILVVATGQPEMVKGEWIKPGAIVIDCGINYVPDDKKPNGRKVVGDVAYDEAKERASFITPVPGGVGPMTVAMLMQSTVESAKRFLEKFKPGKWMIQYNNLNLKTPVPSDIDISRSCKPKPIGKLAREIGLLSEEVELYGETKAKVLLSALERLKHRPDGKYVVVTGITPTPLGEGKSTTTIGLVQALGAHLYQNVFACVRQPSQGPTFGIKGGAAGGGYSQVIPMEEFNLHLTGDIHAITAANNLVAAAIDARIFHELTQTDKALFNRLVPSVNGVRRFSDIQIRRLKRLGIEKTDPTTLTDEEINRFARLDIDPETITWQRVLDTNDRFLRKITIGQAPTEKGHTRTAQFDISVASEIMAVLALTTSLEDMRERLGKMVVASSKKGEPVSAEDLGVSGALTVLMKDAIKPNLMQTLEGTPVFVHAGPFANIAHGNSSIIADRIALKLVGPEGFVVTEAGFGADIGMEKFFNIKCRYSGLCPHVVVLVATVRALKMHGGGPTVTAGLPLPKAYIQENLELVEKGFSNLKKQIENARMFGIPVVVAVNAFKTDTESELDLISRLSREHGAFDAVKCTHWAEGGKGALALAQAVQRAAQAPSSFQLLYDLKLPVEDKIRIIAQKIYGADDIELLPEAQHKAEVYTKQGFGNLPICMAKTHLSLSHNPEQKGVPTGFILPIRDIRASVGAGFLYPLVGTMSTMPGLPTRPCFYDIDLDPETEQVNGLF
inactive: [1] 0.048 | filanesib -0.07 | zotarolimus 0.04 | idasanutlin -0.036 | alisertib -0.001 | [2] 0.017 | gefitinib 0.055 | [3] -0.015 | lapatinib 0.014 | pictilisib -0.002 | [4] 0.101 | crizotinib -0.15 | [5] 0.107 | [6] -0.003 | duvelisib 0.016 | gandotinib -0.077 | tozasertib -0.054 | [7] 0.054 | doramapimod -0.053 | ispinesib -0.021

MKRN2 (UniProt Q9H000)
UniProt Q9H000, sequence (Q9H000 whole entry, looked up): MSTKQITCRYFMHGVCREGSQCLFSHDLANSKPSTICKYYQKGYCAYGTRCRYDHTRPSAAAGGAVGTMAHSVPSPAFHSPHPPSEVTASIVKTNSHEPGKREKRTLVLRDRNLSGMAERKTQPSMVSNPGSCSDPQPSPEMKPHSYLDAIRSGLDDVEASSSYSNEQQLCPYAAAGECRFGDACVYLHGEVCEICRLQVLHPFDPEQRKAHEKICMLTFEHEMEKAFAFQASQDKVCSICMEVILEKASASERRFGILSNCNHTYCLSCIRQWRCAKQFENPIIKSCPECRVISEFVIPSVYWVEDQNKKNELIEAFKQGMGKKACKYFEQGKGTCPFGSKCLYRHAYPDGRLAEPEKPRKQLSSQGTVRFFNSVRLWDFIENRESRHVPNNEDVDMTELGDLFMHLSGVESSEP
inactive: [1] 0.024 | filanesib 0.137 | zotarolimus -0.035 | idasanutlin 0.147 | alisertib -0.009 | [2] 0.101 | gefitinib -0.099 | [3] -0.079 | lapatinib -0.027 | pictilisib 0.03 | [4] -0.035 | crizotinib -0.094 | [5] -0.077 | [6] 0.117 | duvelisib -0.111 | gandotinib 0.221 | tozasertib 0.085 | [7] 0.076 | doramapimod -0.005 | ispinesib -0.161

OXA1L (UniProt Q15070)
inactive: [1] -0.023 | filanesib -0.123 | zotarolimus 0.009 | idasanutlin -0.029 | alisertib 0.003 | [2] -0.186 | gefitinib -0.004 | [3] 0.053 | lapatinib 0.013 | pictilisib 0.058 | [4] -0.042 | crizotinib -0.064 | [5] 0.004 | [6] -0.018 | duvelisib 0.021 | gandotinib 0.012 | tozasertib 0.005 | [7] 0.018 | doramapimod -0.01 | ispinesib -0.1

NUCKS1 (UniProt Q9H1E3)
active: crizotinib 0.274
inactive: [1] -0.035 | filanesib 0.051 | zotarolimus -0.031 | idasanutlin -0.011 | alisertib -0.071 | [2] 0.182 | gefitinib -0.001 | [3] 0.02 | lapatinib -0.064 | pictilisib -0.011 | [4] -0.147 | [5] -0.133 | [6] 0.029 | duvelisib 0.005 | gandotinib 0.001 | tozasertib -0.064 | [7] -0.089 | doramapimod -0.03 | ispinesib 0.168

MNAT1 (UniProt P51948)
inactive: [1] -0.025 | filanesib 0.073 | zotarolimus 0.011 | idasanutlin 0.021 | alisertib -0.047 | [2] -0.04 | gefitinib -0.039 | [3] 0.036 | lapatinib 0.009 | pictilisib -0.016 | [4] 0.007 | crizotinib 0.02 | [5] -0.068 | [6] -0.036 | duvelisib 0.007 | gandotinib 0.024 | tozasertib 0.015 | [7] 0.005 | doramapimod -0.057 | ispinesib 0.089

MITF (UniProt O75030)
inactive: [1] 0.122 | filanesib 0.106 | idasanutlin -0.042 | alisertib 0.008 | gefitinib -0.13 | [3] 0 | pictilisib -0.397 | [4] 0.026 | crizotinib -0.137 | gandotinib -0.13 | doramapimod 0.006

MRPS21 (UniProt P82921)
inactive: [1] 0.007 | filanesib 0.032 | zotarolimus 0.026 | idasanutlin -0.293 | alisertib 0.043 | [2] -0.053 | gefitinib 0.019 | [3] 0.021 | lapatinib 0.261 | [4] 0.146 | crizotinib -0.128 | [5] 0.07 | [6] 0.209 | duvelisib 0.155 | tozasertib 0.004 | [7] 0.16 | doramapimod 0.037 | ispinesib -0.239

ORC5 (UniProt O43913)
UniProt O43913, sequence (O43913 whole entry, looked up): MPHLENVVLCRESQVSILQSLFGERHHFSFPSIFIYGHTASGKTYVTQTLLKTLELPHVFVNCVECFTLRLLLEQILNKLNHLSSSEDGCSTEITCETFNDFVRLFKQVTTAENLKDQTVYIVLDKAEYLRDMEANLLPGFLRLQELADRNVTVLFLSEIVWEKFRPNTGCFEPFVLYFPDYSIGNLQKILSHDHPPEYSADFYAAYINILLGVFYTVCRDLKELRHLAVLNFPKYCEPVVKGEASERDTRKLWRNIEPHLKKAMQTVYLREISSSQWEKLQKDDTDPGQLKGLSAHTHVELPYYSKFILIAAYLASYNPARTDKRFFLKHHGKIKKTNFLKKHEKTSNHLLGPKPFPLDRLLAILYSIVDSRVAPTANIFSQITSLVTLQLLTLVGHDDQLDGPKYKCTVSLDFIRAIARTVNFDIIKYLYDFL
inactive: [1] 0.016 | filanesib 0.104 | zotarolimus 0.028 | idasanutlin -0.013 | alisertib 0.125 | [2] 0.07 | gefitinib 0.088 | [3] 0.018 | lapatinib 0.062 | pictilisib 0.012 | [4] 0.166 | [6] 0.008 | duvelisib 0.074 | gandotinib -0.226 | tozasertib -0.007 | [7] 0.135 | doramapimod -0.104 | ispinesib -0.152
active: crizotinib -0.766

NAT14 (UniProt Q8WUY8)
UniProt Q8WUY8, sequence (Q8WUY8 whole entry, looked up): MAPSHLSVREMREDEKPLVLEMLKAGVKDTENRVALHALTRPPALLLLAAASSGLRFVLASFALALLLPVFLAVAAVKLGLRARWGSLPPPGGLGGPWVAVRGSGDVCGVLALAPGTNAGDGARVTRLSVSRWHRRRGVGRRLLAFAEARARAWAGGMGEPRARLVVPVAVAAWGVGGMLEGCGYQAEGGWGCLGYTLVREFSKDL
active: ispinesib -0.418
inactive: [1] 0.151 | filanesib -0.001 | zotarolimus 0.107 | idasanutlin -0.041 | alisertib -0.013 | [2] -0.086 | gefitinib -0.016 | [3] 0.12 | lapatinib 0.081 | [4] 0.006 | crizotinib -0.228 | [5] -0.019 | [6] -0.119 | duvelisib 0.03 | tozasertib -0.063 | [7] 0 | doramapimod -0.02

MSL1 (UniProt Q68DK7)
UniProt Q68DK7, sequence (Q68DK7 whole entry, looked up): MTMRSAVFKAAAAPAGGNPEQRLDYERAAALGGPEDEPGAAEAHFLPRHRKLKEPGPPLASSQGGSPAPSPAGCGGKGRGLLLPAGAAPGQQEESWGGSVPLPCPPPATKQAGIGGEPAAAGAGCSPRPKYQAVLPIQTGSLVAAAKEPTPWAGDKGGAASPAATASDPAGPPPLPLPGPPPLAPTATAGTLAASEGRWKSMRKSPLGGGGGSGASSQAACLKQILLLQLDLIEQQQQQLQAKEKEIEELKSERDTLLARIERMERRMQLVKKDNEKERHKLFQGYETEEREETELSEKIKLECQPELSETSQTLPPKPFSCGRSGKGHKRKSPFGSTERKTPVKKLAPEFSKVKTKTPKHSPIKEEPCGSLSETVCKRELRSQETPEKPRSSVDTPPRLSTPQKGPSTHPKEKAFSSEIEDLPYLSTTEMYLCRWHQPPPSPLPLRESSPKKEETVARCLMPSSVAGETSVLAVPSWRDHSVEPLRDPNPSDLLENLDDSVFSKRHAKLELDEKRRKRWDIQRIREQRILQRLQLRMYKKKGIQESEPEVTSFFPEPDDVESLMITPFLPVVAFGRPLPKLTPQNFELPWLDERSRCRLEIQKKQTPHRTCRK
inactive: [1] -0.163 | filanesib -0.013 | idasanutlin -0.113 | alisertib -0.081 | [2] 0.275 | gefitinib 0.04 | [3] -0.012 | lapatinib -0.117 | pictilisib 0.197 | [4] 0.092 | crizotinib 0 | [5] 0.049 | duvelisib 0.195 | gandotinib 0.31 | [7] -0.162 | doramapimod -0.054 | ispinesib -0.078

MRPS2 (UniProt Q9Y399)
active: ispinesib -0.352
inactive: [1] -0.052 | filanesib -0.05 | zotarolimus -0.02 | idasanutlin -0.054 | alisertib -0.19 | [2] 0.005 | gefitinib -0.036 | [3] 0.006 | lapatinib 0.071 | pictilisib -0.015 | [4] -0.043 | crizotinib 0.078 | [5] 0.032 | [6] 0.048 | duvelisib -0.003 | gandotinib -0.117 | tozasertib 0.027 | [7] 0.022 | doramapimod -0.049

NME2P1 (UniProt O60361)
UniProt O60361, sequence (O60361 whole entry, looked up): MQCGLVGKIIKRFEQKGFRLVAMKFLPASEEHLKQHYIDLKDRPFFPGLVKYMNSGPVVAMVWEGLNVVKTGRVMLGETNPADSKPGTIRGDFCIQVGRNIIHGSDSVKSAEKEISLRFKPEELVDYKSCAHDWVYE
inactive: [1] -0.256 | filanesib 0.058 | zotarolimus -0.111 | idasanutlin -0.367 | alisertib -0.089 | [2] 0.122 | gefitinib -0.01 | [3] 0.084 | lapatinib -0.075 | pictilisib -0.041 | [4] -0.093 | crizotinib -0.066 | [5] -0.114 | [6] 0.079 | gandotinib -0.346 | tozasertib -0.012 | doramapimod 0.27 | ispinesib -0.119

OTUD4 (UniProt Q01804)
inactive: [1] -0.122 | filanesib 0.182 | zotarolimus 0.022 | idasanutlin 0.063 | alisertib -0.106 | [2] -0.062 | gefitinib 0.039 | [3] 0.013 | lapatinib 0.095 | pictilisib -0.025 | [4] 0.018 | crizotinib -0.001 | [5] -0.094 | [6] 0.106 | duvelisib -0.073 | gandotinib 0.059 | tozasertib 0.034 | [7] -0.001 | doramapimod 0.052 | ispinesib -0.034

NDUFB1 (UniProt O75438)
UniProt O75438, sequence (O75438 whole entry, looked up): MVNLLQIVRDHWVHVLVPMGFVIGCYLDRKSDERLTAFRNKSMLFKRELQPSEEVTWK
inactive: [1] 0.031 | filanesib -0.029 | zotarolimus -0.055 | idasanutlin 0.029 | alisertib -0.062 | [2] -0.08 | gefitinib 0.083 | [3] 0.076 | lapatinib -0.028 | pictilisib -0.196 | [4] 0.06 | crizotinib 0.019 | [5] 0.105 | [6] 0.044 | gandotinib -0.27 | tozasertib 0.001 | doramapimod -0.044

NUMBL (UniProt Q9Y6R0)
inactive: [1] -0.079 | filanesib 0.128 | zotarolimus -0.012 | idasanutlin -0.061 | alisertib -0.168 | [2] 0.005 | gefitinib 0.036 | [3] -0.149 | lapatinib 0.012 | pictilisib -0.022 | [4] 0.13 | crizotinib -0.021 | [5] 0.056 | [6] 0.044 | duvelisib 0.07 | gandotinib -0.025 | [7] 0.108 | doramapimod 0.109 | ispinesib -0.187

MYLK (UniProt Q15746)
UniProt Q15746, sequence (Q15746 whole entry, looked up): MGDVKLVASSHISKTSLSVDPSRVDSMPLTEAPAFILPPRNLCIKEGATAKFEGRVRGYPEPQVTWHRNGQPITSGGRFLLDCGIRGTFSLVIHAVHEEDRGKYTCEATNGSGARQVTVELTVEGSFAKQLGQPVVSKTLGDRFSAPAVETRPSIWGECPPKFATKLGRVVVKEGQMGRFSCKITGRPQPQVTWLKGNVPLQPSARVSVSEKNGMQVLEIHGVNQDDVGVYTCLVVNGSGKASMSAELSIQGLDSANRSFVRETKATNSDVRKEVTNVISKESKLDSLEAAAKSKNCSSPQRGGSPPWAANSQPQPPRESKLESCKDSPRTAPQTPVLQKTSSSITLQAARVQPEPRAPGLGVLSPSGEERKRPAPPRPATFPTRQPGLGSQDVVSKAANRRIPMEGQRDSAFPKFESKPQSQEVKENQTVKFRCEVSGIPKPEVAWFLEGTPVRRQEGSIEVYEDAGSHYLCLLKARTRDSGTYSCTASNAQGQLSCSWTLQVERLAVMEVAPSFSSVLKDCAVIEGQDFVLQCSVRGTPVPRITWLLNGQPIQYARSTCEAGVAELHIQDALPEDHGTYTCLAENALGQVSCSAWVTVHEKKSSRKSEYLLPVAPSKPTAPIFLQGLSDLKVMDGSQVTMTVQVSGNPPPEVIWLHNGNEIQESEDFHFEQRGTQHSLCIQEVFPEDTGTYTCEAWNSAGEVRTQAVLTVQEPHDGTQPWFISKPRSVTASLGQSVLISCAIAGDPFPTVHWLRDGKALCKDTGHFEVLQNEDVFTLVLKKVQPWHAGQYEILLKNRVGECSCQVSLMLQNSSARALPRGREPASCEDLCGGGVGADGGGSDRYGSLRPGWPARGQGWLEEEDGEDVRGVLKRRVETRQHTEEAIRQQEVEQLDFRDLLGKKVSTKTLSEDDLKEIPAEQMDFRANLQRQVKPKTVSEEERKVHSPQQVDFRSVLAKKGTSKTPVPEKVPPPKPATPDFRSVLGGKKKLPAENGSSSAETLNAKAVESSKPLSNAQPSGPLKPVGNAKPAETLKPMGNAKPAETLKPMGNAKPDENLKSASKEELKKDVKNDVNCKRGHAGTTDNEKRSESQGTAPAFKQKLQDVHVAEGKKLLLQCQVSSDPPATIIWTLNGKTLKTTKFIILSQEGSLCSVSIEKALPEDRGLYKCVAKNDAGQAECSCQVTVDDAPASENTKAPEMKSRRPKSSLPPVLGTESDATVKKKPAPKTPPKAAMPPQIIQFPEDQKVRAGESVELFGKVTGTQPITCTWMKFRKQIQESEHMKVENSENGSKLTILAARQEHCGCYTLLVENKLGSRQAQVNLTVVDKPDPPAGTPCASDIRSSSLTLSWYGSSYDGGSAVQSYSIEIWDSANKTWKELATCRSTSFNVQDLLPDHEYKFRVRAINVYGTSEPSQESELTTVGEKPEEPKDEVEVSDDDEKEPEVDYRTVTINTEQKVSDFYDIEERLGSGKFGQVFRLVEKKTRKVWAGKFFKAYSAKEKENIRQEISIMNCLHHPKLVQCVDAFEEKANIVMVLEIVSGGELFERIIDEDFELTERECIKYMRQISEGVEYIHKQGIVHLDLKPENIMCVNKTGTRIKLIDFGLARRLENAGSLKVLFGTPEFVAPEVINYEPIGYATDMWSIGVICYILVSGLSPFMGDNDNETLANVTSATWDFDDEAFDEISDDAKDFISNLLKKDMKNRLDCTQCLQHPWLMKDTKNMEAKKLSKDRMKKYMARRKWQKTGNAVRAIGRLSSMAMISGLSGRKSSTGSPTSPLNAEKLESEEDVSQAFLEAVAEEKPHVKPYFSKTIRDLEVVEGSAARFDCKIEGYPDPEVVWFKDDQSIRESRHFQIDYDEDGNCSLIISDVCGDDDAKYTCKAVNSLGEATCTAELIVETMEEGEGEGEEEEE
active: doramapimod 1.42
inactive: [1] -0.293 | filanesib 0.041 | zotarolimus 0.01 | alisertib -0.095 | [2] 0.043 | gefitinib 0.342 | [3] 0.16 | lapatinib 0.06 | pictilisib 0.098 | [4] 0.279 | crizotinib 0.027 | [6] 0.107 | duvelisib 0.009 | gandotinib -0.018 | tozasertib 0.327 | [7] 0.04 | ispinesib -0.054

NIPSNAP3B (UniProt Q9BS92)
UniProt Q9BS92, sequence (Q9BS92 whole entry, looked up): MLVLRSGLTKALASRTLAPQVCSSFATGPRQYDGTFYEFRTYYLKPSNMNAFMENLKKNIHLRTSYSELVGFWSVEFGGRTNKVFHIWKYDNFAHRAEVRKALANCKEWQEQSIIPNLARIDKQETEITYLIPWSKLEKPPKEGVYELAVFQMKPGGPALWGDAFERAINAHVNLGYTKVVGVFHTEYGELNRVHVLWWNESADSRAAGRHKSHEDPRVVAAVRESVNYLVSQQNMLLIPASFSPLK
inactive: [1] -0.033 | filanesib -0.168 | zotarolimus 0.013 | idasanutlin 0.046 | alisertib -0.046 | [2] -0.071 | gefitinib -0.138 | [3] 0.009 | lapatinib -0.09 | pictilisib 0.002 | [4] 0.03 | crizotinib 0.053 | [6] 0.015 | duvelisib -0.18 | gandotinib 0.082 | tozasertib -0.045 | [7] 0.039 | doramapimod -0.102
